# Several values for one entry are separate records, joined by “and”; a condition that tells them apart may be missing. Identical values can stand only once. Records with an inconclusive call do not appear. Activity calls are given as the source filed them. Calls follow the shape of the dose curve; as a rule, active = well fitted cell-killing curve with a large enough effect in the repeat runs; inconclusive = weak or mixed curves, or effect the other way; inactive = flat fitted curve, though single readings scatter.
# Assay: cAMP Responsive Elements (CRE) small molecule antagonists, cell-based qHTS assay: qHTS cell viability counter screen (AID 2060913); also: nearly all actives have a fitted effect of over 40% in size
# Settings: CRE-bla HEK293T viability, CellTiter-Glo luminescence, 5 h; series mostly up to 92.4 µM; viability change, negative = cytotoxic: at the top concentration
# In short: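 HEK293T CRE-bla, 2,000 cells/well, 18 h preincubation; cpd in DMSO + NKH477 0.25 uM final, 3 h 37 C/5% CO2; LiveBLAzer 2 h RT, then CellTiter-Glo 30 min RT, luminescence.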
# % is scaled to controls: 0 for no effect and ±100 for the full control effect; potency is read from the fitted curve at half-maximal effect.
Compound,"viability change, negative = cytotoxic",Potency
C[C@H](O)C(=O)Nc1c(I)c(C(=O)NC(CO)CO)c(I)c(C(=O)NC(CO)CO)c1I,5.49% [at 42.5 µM] (inactive),
COCCCN,,inactive
c1ccc(CCCc2ccccn2)cc1,0.169% (inactive),
C=CCCCCCCCCCCCCCCCC,-4.37% [at 8.39 µM] (inactive),
O=C(N/N=C/c1ccc([N+](=O)[O-])o1)c1ccc(O)cc1,-9.06% [at 42.5 µM] (inactive),
Cc1c(C)c2c(c(C)c1OC(=O)c1cccnc1)CC[C@@](C)(CCC[C@H](C)CCC[C@H](C)CCCC(C)C)O2,-0.2% [at 42.5 µM] (inactive),
c1ccc(Nc2ccccc2)cc1,,inactive
CC1(C)[C@H](C(=O)OCc2cccc(Oc3ccccc3)c2)[C@@H]1C=C(Cl)Cl,7.59% (inactive),
C1CNCCN1,,inactive
CCCOC(C(=O)OC1CCN(C)CC1)(c1ccccc1)c1ccccc1,-0.346% [at 42.5 µM] (inactive),
C=C(C)C(=O)OCC,1.36% (inactive),
Cc1ccc(C(C)OC(=O)C2(C)CCC(C(=O)O)C2(C)C)cc1 (stereo not given),1.43% [at 42.5 µM] (inactive),
O=C(C1CCCCC1)N1CC(=O)N2CCCc3ccccc3C2C1 (stereo not given),-2.51% [at 42.5 µM] (inactive),
CC(C)OC(=O)C(C)N(C(=O)c1ccccc1)c1ccc(F)c(Cl)c1 (stereo not given),-10.7% (inactive),
CCOC(=O)c1ccc(C#Cc2ccc3c(c2)C(C)(C)CCS3)nc1,10.1% [at 42.5 µM] (inactive),
Cc1cc(Cc2cc(C)cc(C(C)(C)C)c2O)c(O)c(C(C)(C)C)c1,,54.8 µM (active) and 40.3 µM (active)
O=[N+]([O-])c1cccc(Cl)c1,,inactive
Cc1nc2sccn2c(=O)c1CCN1CCC(=C(c2ccc(F)cc2)c2ccc(F)cc2)CC1,-13.5% [at 42.5 µM] (inactive),
CCCCCCCC/C=C/CCCOC(C)=O,3.93% (inactive),
CC(C)=CCC[C@@](C)(O)[C@H]1CC=C(C)CC1,0.483% [at 42.5 µM] (inactive),

Compound,"viability change, negative = cytotoxic",Potency
COc1ccc(-c2nc3ccc(C4=NNC(=O)CC4C)cc3[nH]2)cc1 (stereo not given),-5.35% [at 42.5 µM] (inactive),
Clc1cc(Cl)c2c(c1)N=C1CCCCCN1C2,-2.32% [at 42.5 µM] (inactive),
C=C1C[C@H]2[C@@H]3C=C(C)C4=CC(=O)CC[C@]4(C)[C@H]3CC[C@]2(C)[C@@]1(OC(C)=O)C(C)=O,,inactive
CN1CCN(N)CC1,8.36% [at 42.5 µM] (inactive),
N#CCCCC(C#N)CCC#N (stereo not given),-0.612% (inactive),
CC(=O)C(C)=O,-0.503% (inactive),
C=C/C(C)=C/C/C=C(\C)CCC=C(C)C,-0.23% (inactive),
Cc1nc(-c2ccccn2)ncc1C(=O)Nn1cc(C)c2cc(F)ccc21,-8.68% (inactive),
CC(=O)Nc1ccc(CC(=O)O)cc1,,inactive
COc1cc([N+](=O)[O-])ccc1N,0.337% (inactive),
O=C1Cc2cc(Cl)ccc2N1,4.44% [at 42.5 µM] (inactive),
CCOCCOC(=O)/C=C/c1ccc(OC)cc1,3% [at 42.5 µM] (inactive),
O=[N+]([O-])c1cncn1CCN1CCOCC1,16.6% [at 42.5 µM] (inactive),
CCC1=C(C)CN(C(=O)NCCc2ccc(S(=O)(=O)NC(=O)NC3CCC(C)CC3)cc2)C1=O (stereo not given),5.47% [at 42.5 µM] (inactive),
CC(C)c1cccc(C(C)C)c1N1C(=O)c2ccc(O)cc2C1=O,,61.1 µM (active)
CC1=CCCC(C)(C)C12CCC(C)O2 (stereo not given),1.95% (inactive),
O=C(OCC1CO1)C1CCCCC1C(=O)OCC1CO1 (stereo not given),0.172% (inactive),
CCOC(=S)SSC(=S)OCC,2.92% (inactive),
COc1ccc(CCN2CCC(Nc3nc4ccccc4n3Cc3ccc(F)cc3)CC2)cc1,,35.1 µM (active)
CCCCCCCCCCCCCCNCCO,-1.28% [at 42.5 µM] (inactive),

# Reference: PubChem BioAssay (Tox21)
